# Shown are actives, neighbours in structure and some others; about 4.9% of the full set was active somewhere.
# tim23-1 inh: inhibits growth of tim23-1 mutant yeast. AID 463212. actives 1.3% (n = 330,000). inhibition, % at 20 µM. S. cerevisiae tim23-1 growth, BacTiter-Glo luminescence, 24 h;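 active means growth inhibition of the mutant yeast at or above 50%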;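 further: temperature-sensitive mutant grown at 25 °C; plate controls were DMSO-treated mutant yeast for no effect and medium wells lacking yeast for full effect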
# NALP3 yeast inh: blocks the NALP3 inflammasome reconstituted in yeast | Yeast reconstituted NLRP3/ASC/caspase-1, beta-gal luminescence, 24 h | inhibition, % at 10 µM | actives 0.39% (n = 330,000);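 active means inhibition of 50% or more; inactive means inhibition below 50%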;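 further: plate controls were induced DMSO wells for no effect and uninduced yeast grown without galactose for full effect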
# NALP1 yeast inh: blocks the NALP1 inflammasome reconstituted in yeast; S. cerevisiae NALP1/ASC/caspase-1 growth, X-gal OD620, 72 h; inhibition, % at 10 µM; actives 0.61% (n = 280,000); AID 2071; in the data active means inhibition mostly above about 24%, no sharp cut-off; inactive means mostly below about 32%
# TIM10 inh: growth inhibitors of TIM10 yeast strain. S. cerevisiae TIM10 strain growth, BacTiter-Glo luminescence, 24 h. inhibition, % at 10 µM. actives 1.4% (n = 330,000). AID 463195;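 active means inhibition of 40% or more at the single tested concentration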;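 further: wild-type TIM10 isogenic control strain grown at permissive 25 °C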
# SKKanGAS inh: SKKanGAS growth inhibition; S. pyogenes SKKanGAS, kanamycin growth, BacTiter-Glo, 6 h; inhibition, % at 7.5 µM; actives 1.3% (n = 300,000); AID 1662;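 active means mean replicate score, as percent of positive control median, at least 50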;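 further: strain carries kanamycin resistance gene driven by streptokinase promoter and grows in 40 µg/ml kanamycin; loss of luminescence reflects streptokinase promoter inhibition or plain growth inhibition; 0% = median of DMSO wells and 100% = positive control at its reference dose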
# tim10-1 inh: tim10-1 yeast growth inhibition. inhibition, % at 20 µM. actives 2.2% (n = 330,000). AID 463190. S. cerevisiae tim10-1 ts strain growth, BacTiter-Glo, 24 h;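 active means inhibition of at least 40%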;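 further: mutant grown at 25 °C; 0% = DMSO wells with yeast and 100% = wells holding no yeast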
# TIM10 conf: TIM10 yeast growth inhibition, confirmed; inhibition, % at 10 µM; S. cerevisiae tim10 strain growth, BacTiter-Glo luminescence, 24 h; shares compounds with TIM10 inh; actives 63% (n = 4,600);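 active means inhibition of yeast growth at or above a set limit in either of two replicates at 10 µM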;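 further: this counterscreen used the strain with wild-type TIM10; 0% = yeast with DMSO and 100% = medium wells lacking yeast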
# An asterisk follows results filed as active; / = no result given.
SMILES,tim23-1 inh,NALP3 yeast inh,NALP1 yeast inh,TIM10 inh,SKKanGAS inh,tim10-1 inh,TIM10 conf
COc1ccc(CN2C(=O)c3ccccc3C2OC)cc1 (configuration not stated),5,11,/,-1,2,16,/
CCS(=O)(=O)c1nc(S(=O)(=O)c2ccc(C)cc2)c(NCCN2CCOCC2)s1,-15,8,6,97*,54*,-2,10
CCc1ccc(OCc2cccc(C(=O)N/N=C\c3cnn(C)c3C)c2)cc1,3,6,2,18,13,7,/
O=[N+]([O-])c1ccc(Sc2ccccc2)nc1,18,11,21,-5,4,-1,/
CCN(CC)CCN(C(=O)c1cc2c(ccc3ccccc32)oc1=O)c1nc2cc3c(cc2s1)OCCO3,31,14,12,50*,2,20,31
CCc1c(C)c(C#N)c2nc3ccccc3n2c1NC,2,11,14,4,10,-4,/
COc1cc2c(C(=O)N3CCOCC3)c(CSc3ccccc3)n(C)c2cc1Br,47,18,-8,40*,-1,39,30*
c1cc(-c2nnc3sc(C4CCCCC4)nn23)ccn1,12,-14,-8,41*,1,39,19
COc1ccc(Nc2ccc3c(c2)=NC2(CCCCC2)[N+]=3[O-])cc1,36,23,40*,47*,7,37,4
COc1ccc2nc3sc(C(=O)NCCCN4CCc5ccccc5C4)cc3cc2c1,43,-3,-1,49*,7,14,57*
O=C(NC(=S)Nc1ccc(Cc2ccncc2)cc1)c1ccccc1,30,22,11,51*,28,29,-29
CC1CCCC(C)N1C(=O)COC(=O)c1ccc(Br)o1 (configuration not stated),20,15,/,14,/,10,/
CCC(Cc1ccccc1)n1c(=S)[nH]c2ccccc2c1=O (configuration not stated),24,18,6,50*,-10,34,38*
O=C(c1ccccc1Cl)N(C(=O)c1ccccc1Cl)c1nccc(-c2cccs2)n1,28,6,28,42*,4,27,10
CCc1sc(C(=O)NNC(=O)c2cncc(Br)c2)cc1C,-3,15,/,2,/,5,/
COc1ccc(OC)c(NC(=S)NCCC(c2ccccc2)c2ccccc2)c1,11,11,/,46*,12,30,14
CCCCCCNC(=O)N[C@H](C(=O)NCCC[C@H]1CN2C(=NC[C@H]2C)N1CCC(c1ccccc1)c1ccccc1)C(C)O (some centres not stated),-5,-27,/,7,/,8,/
O=C(NCCc1ccc(F)cc1)NC12CC3CC(CC(C3)C1)C2,49,11,-11,25,0,33,/
COc1cc(Br)cc(CN2CCN(c3ncccn3)CC2)c1O,25,20,-9,5,4,18,/
COc1ccc(N2C(=O)C3C4c5ccccc5C(C=Nc5ccc(C)cc5C)(c5ccccc54)C3C2=O)cc1 (configuration not stated),46,38,/,53*,-1,34,45*
CN(C)CCCN(C(=O)COc1ccc(Cl)cc1)c1nc2cc3c(cc2s1)OCO3,0,30,-63,3,5,19,/
O=C(COC(=O)CCC(=O)c1cccs1)Nc1ccc(F)c(F)c1F,-3,7,/,-2,/,-6,/
Cc1ccsc1/C=N\NC(=O)c1ccc2c(c1)OCO2,35,6,-2,43*,6,0,28
Cc1cccc(C(=O)NNC(=O)C23CC4CC(CC(C4)C2)C3)c1O,28,28,13,49*,41,4,46*
CN1CCN(C(c2cccc(Cl)c2)c2ccccc2Cl)CC1 (configuration not stated),-26,-70,24,21,11,12,/
SMILES,tim23-1 inh,NALP3 yeast inh,NALP1 yeast inh,TIM10 inh,SKKanGAS inh,tim10-1 inh,TIM10 conf
Cc1cccc(N2CCN(S(=O)(=O)c3ccc4c(c3)CCCN4C(=O)C3CCC3)CC2)c1C,25,5,6,9,2,30,/
CCC(=O)Oc1oc(-c2ccccc2)nc1C=Nc1ccc(C)cc1,46,10,8,32,-1,19,/
O=C(C[C@@H]1C/C=C\C[C@H](Cc2ccc(F)cc2)C(=O)OCCNC1=O)N[C@H](CO)Cc1ccccc1,-3,10,/,2,/,-4,/
C/C(=N\NC(=S)NC(C)C)c1cccc([N+](=O)[O-])c1,37,-17,16,42*,-2,34,6
CCOC(=O)c1ccc2c(c1)nc(SCc1cn3ccsc3n1)n2CC,35,16,-4,44*,7,23,34*
CC1CN(C(=O)c2ccc(Cl)c(S(=O)(=O)NCc3ccco3)c2)CC(C)O1 (configuration not stated),-7,5,/,3,/,-14,/
CCCC(=O)Nc1ccc(NC(=O)c2cccs2)cn1,19,-3,-12,40*,4,-15,-1
CCc1ccc(N=CC23c4ccccc4C(c4ccccc42)C2C(=O)N(c4ccc(OC)cc4)C(=O)C23)cc1 (configuration not stated),49,33,-4,64*,-11,39,48*
COc1cccc2cc(-c3nc4ccccc4o3)c(=O)oc12,30,27,6,60*,0,26,67*
CCN(C(=O)CN1CCC(C(=O)OC)CC1)c1c(N)n(Cc2ccccc2)c(=O)[nH]c1=O,1,3,/,1,/,-6,/
Cc1ccc(C(NC(=O)c2cccc(S(=O)(=O)N3CCN(C)CC3)c2)c2ccccc2)cc1 (configuration not stated),3,15,/,9,/,-1,/
Cc1cc(C)cc(C(=O)NC(=S)Nc2ccc(Cc3ccncc3)cc2)c1,34,19,9,47*,3,19,9
Cc1cccc(NC(=S)N/N=C/c2ccc([N+](=O)[O-])s2)c1,24,35,-3,58*,101*,26,34*
O=C(O)c1ccc(N2C(=O)C3C4c5ccccc5C(Br)(c5ccccc54)C3C2=O)cc1 (configuration not stated),20,5,-9,-6,0,18,/
CN(C)S(=O)(=O)n1cc(/C=C(\NC(=O)c2ccccc2F)C(=O)N2CCCC2)c2ccccc21,8,15,1,10,2,7,/
Cc1ccc(NC(=O)CSC(N)=O)cc1Cl,26,7,15,-69,-14,28,/
CC(/C=N/n1c(-c2cc(C)[nH]n2)n[nH]c1=S)=C\c1ccccc1,31,4,2,8,11,39,/
Cc1cccc(NC(=O)c2cc([N+](=O)[O-])ccc2NCC2CCCO2)n1 (configuration not stated),37,19,14,49*,-1,37,43*
CC(Sc1nnc(N)s1)C(=O)Nc1ccc2c(c1)OCO2 (configuration not stated),8,1,/,0,/,-9,/
